# Experimental data taken from the supplement of paper PMC10849652.
# Of roughly 7,900 targets only a part is listed; those with a hit were picked by preference. About 0.6% of all pairs of compound and target were hits. A number with no mark means an inactive call.
# Legend:
# Assay in all cases: log2 fold change, soluble protein after heating vs DMSO (PISA); higher = thermal stabilisation; K562 cells, 10 uM, 30 min; active = over 0.2 and 3.5 SD of the protein, either way, in both replicates (recomputed)
# [1] = compound: C#Cc1cccc(Nc2ncnc3cc(OCCOC)c(OCCOC)cc23)c1 [erlotinib]
# How it was run: (§1)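 Values are thermal stability changes relative to control samples and are taken from duplicates. They are stated as log2 fold changes. Before quantification by TMTpro 16plex LC-MS/MS with equalised channel sums, K562 cells at 2×10^6 cells/mL were treated with 10 μM compound for 30 min, heated in aliquots for 3 min across 48°C-58°C, pooled, extracted in PBS with 0.5% NP-40 at 4°C, and centrifuged at 21,000xg for 90 min to give the soluble supernatant.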
# [2] = compound: C/C(=N\NC(=O)C1=CC(=CC=C1)S(=O)(=O)N2CCOCC2)/C3=C(C=CC(=C3)Cl)O
# How it was run: as §1
# [3] = compound: C1=CC(=C(C=C1Cl)C2=NC3=NC=CN=C3C(=N2)NC4=CC=NC=C4)F
# How it was run: as §1
# [4] = compound: C1=CC(=CC=C1C2=NC3=C(N2)C=C(C=C3)C(=O)N)OC4=CC=C(C=C4)Cl
# How it was run: as §1
# [5] = compound: C1=CC2=C(C=CC(=C2)/C=C\3/C(=O)NC(=NCC4=CC=CS4)S3)N=C1
# How it was run: as §1
# [6] = compound: C1=CC2=NC=CN=C2C=C1/C=C/3\C(=O)NC(=O)S3
# How it was run: as §1
# [7] = compound: C1=CC=C(C=C1)C2=NC(=C(N2)C3=CC=NC=C3)C4=CC(=C(C=C4)Cl)O
# How it was run: as §1
# [8] = compound: C1=CC=C2C(=C1)C3=NNC4=CC=CC(=C43)C2=O
# How it was run: as §1
# [9] = compound: C1CCN(C1)C(=O)NC2=CC=CC(=C2)NC3=NC=C(C(=N3)NCCC4=CN=CN4)Br
# How it was run: as §1
# [10] = compound: C1CN(CCC1(CC2=CC=C(C=C2)Cl)N)C3=NC=NC4=C3C=CN4
# How it was run: as §1
# [11] = compound: C1COCCN1CCN2C3=CC=CC=C3N=C2NC(=O)C4=CC(=CC=C4)[N+](=O)[O-] [IRAK-1-4 Inhibitor I]
# How it was run: as §1
# [12] = compound: C=CC(=O)N1CCC[C@@H](n2nc(-c3ccc(Oc4ccccc4)cc3)c3c(N)ncnc32)C1 [ibrutinib]
# How it was run: as §1
# [13] = compound: CC(=O)c1cnc2ccc(-c3cc(Cl)c(O)c(Cl)c3)nc2c1N[C@H]1CC[C@H](CN(C)C)CC1
# How it was run: as §1
# [14] = compound: CC(C)(C)Cn1c(N)nc2ccc(-c3[nH]c(C(C)(C)C)nc3-c3ccc(F)cc3)nc21 [ralimetinib]
# How it was run: as §1
# [15] = compound: CC(C)(O)CC(=O)NCCn1ccc2ncnc(Nc3ccc(Oc4cccc(C(F)(F)F)c4)c(Cl)c3)c21
# How it was run: as §1
# [16] = compound: CC(C)C1=C2N=C(C=C(N2N=C1)NCC3=CC=CC=C3)NCCCCCCN
# How it was run: as §1
# [17] = compound: CC(C)C[C@@H](C=O)NC(=O)[C@H](CC(C)C)NC(=O)[C@H](CC(C)C)NC(=O)OCc1ccccc1
# How it was run: as §1
# [18] = compound: CC(C)N(C[C@H]1O[C@@H](n2cnc3c(N)ncnc32)[C@H](O)[C@@H]1O)[C@H]1C[C@@H](CCc2nc3cc(C(C)(C)C)ccc3[nH]2)C1 [pinometostat]
# How it was run: as §1
# [19] = compound: CC1=C(C(CC(=O)N1)C2=CC=C(C=C2)C(F)(F)F)C(=O)NC3=C(C=C4C(=C3)C=NN4)F
# How it was run: as §1
# [20] = compound: CC1=C(C2=C(C=C1)C(=O)C3=CC=CC=C3N2CCCN)C
# How it was run: as §1
# Sequence of UniProt Q6UUV7 (Q6UUV7 whole entry, looked up): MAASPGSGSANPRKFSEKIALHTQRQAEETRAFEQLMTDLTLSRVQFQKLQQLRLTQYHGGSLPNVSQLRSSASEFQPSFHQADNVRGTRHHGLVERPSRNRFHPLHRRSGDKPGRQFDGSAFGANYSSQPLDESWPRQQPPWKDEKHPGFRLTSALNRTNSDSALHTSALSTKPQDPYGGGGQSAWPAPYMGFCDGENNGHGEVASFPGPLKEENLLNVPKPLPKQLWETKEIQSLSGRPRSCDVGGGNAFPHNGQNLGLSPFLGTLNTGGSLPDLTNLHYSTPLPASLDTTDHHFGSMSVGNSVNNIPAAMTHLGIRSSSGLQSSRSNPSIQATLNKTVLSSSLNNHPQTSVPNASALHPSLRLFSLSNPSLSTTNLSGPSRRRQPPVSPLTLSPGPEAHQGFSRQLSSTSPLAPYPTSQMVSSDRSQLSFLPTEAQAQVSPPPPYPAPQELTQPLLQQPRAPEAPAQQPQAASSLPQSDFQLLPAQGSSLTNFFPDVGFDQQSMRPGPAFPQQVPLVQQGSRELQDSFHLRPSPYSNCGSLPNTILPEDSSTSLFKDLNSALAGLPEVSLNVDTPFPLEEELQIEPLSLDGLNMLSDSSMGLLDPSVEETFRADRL
# Sequence of UniProt P34810 (P34810 whole entry, looked up): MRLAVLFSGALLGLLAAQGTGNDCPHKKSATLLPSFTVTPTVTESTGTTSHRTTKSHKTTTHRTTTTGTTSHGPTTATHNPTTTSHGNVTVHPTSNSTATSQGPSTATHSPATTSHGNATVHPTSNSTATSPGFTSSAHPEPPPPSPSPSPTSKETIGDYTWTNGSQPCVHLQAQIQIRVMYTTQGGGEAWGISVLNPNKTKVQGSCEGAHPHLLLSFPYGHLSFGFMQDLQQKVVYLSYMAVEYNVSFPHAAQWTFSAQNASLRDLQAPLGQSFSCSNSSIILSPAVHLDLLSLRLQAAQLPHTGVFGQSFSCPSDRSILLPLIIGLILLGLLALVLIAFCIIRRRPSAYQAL
# Sequence of UniProt Q53ET0 (Q53ET0 whole entry, looked up): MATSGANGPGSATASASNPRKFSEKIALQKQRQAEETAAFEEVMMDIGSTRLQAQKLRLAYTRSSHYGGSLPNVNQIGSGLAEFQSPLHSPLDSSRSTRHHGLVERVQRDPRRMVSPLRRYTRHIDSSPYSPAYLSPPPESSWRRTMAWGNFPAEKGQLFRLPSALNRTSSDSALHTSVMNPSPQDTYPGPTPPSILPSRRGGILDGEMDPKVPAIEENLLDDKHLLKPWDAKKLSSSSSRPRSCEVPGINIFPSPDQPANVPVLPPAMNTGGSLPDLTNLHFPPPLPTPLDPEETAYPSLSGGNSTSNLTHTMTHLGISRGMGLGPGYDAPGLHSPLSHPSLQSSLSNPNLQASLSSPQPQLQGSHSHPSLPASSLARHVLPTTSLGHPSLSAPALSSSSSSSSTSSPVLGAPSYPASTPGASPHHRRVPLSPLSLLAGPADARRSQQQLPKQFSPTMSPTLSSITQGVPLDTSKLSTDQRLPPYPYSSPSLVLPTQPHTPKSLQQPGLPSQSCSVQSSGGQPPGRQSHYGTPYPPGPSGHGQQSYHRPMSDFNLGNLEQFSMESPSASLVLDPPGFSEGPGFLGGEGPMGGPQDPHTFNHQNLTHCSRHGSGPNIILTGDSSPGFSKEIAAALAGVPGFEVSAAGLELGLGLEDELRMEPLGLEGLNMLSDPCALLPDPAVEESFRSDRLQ
# Sequence of UniProt Q9Y6H1 (Q9Y6H1 whole entry, looked up): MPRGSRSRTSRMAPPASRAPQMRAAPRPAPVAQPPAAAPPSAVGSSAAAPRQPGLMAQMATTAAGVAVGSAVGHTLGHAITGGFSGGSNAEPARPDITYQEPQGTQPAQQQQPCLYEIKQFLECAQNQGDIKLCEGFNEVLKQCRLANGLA
# Sequence of UniProt Q8WUD6 (Q8WUD6 whole entry, looked up): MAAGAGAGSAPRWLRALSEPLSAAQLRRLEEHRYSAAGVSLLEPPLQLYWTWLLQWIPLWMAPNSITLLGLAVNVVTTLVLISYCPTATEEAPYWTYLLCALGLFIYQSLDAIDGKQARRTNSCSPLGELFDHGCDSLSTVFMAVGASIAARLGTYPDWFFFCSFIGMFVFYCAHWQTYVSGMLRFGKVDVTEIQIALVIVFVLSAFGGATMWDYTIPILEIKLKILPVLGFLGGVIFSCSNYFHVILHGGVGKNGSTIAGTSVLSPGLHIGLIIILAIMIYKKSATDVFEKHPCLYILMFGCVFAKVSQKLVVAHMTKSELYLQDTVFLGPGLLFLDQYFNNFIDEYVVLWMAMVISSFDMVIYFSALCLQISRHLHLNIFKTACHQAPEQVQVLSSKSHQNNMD
# Sequence of UniProt P51795 (P51795 whole entry, looked up): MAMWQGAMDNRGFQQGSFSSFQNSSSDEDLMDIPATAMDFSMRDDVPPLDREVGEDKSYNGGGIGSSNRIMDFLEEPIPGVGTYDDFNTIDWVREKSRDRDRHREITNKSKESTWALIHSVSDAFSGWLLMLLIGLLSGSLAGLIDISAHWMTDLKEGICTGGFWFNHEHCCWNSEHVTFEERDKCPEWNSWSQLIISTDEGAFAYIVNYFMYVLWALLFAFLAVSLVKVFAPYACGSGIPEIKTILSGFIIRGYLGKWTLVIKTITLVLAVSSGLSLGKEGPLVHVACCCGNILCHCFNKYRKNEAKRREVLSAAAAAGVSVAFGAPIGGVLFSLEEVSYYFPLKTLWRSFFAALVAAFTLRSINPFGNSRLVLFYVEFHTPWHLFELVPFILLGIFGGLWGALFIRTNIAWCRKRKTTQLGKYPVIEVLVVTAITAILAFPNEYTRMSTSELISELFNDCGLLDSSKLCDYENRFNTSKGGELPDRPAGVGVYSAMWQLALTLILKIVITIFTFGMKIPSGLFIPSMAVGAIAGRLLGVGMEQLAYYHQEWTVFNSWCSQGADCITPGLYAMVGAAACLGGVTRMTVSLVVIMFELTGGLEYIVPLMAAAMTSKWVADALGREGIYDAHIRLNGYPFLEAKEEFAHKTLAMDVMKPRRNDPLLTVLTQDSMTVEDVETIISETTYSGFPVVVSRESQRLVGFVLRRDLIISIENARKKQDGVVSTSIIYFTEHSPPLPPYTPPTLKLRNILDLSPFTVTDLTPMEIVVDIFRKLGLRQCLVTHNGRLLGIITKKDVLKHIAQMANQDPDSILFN
# Sequence of UniProt Q14004 (Q14004 whole entry, looked up): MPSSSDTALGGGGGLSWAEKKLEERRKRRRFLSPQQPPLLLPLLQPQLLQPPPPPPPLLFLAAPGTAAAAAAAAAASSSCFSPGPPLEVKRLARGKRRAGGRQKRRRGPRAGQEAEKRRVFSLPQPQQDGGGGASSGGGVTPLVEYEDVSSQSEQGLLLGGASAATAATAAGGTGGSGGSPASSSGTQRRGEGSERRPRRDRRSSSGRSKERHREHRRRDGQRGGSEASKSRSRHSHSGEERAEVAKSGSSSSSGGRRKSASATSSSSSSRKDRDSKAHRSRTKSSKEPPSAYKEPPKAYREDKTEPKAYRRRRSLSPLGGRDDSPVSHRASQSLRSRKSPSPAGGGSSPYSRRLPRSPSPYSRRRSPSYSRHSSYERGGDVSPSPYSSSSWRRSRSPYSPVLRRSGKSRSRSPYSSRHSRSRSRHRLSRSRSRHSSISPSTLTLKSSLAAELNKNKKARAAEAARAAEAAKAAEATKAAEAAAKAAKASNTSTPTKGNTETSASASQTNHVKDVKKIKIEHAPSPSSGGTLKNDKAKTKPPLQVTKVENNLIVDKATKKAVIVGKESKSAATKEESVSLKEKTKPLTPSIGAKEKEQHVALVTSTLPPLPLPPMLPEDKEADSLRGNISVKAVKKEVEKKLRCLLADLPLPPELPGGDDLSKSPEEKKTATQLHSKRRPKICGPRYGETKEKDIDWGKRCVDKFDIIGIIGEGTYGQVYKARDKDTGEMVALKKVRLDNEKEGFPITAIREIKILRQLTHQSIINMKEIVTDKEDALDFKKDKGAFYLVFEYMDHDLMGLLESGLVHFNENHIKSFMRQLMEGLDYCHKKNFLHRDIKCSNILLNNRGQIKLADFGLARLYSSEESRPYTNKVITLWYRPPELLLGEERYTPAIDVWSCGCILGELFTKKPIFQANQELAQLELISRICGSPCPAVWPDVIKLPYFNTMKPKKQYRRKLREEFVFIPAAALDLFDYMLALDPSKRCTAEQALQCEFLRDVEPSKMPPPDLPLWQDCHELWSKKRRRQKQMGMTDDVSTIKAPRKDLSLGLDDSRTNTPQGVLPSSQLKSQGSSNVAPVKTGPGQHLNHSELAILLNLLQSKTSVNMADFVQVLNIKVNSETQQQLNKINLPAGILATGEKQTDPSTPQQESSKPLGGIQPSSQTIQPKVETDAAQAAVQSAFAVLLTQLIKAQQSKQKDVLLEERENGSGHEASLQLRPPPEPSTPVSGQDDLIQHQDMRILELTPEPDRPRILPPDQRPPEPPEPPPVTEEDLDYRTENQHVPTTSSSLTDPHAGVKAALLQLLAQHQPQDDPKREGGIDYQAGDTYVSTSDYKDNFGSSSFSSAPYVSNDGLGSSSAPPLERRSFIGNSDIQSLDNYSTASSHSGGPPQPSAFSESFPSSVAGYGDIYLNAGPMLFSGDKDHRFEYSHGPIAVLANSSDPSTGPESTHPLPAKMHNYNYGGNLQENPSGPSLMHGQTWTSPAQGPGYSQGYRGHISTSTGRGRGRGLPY
# Sequence of UniProt P55210 (P55210 whole entry, looked up): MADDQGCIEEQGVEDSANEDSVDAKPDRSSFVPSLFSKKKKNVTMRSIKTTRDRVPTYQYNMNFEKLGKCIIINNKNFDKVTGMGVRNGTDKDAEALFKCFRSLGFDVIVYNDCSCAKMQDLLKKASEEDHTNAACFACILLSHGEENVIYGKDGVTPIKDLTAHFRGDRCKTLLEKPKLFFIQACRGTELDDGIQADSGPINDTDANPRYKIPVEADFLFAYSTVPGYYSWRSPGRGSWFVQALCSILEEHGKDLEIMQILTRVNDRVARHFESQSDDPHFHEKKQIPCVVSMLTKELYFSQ
# Sequence of UniProt P33552 (P33552 whole entry, looked up): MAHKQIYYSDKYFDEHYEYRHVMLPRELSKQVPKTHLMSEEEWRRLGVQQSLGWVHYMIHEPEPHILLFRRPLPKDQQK
Target,log2 fold change [1],log2 fold change [2],log2 fold change [3],log2 fold change [4],log2 fold change [5],log2 fold change [6],log2 fold change [7],log2 fold change [8],log2 fold change [9],log2 fold change [10],log2 fold change [11],log2 fold change [12],log2 fold change [13],log2 fold change [14],log2 fold change [15],log2 fold change [16],log2 fold change [17],log2 fold change [18],log2 fold change [19],log2 fold change [20]
CDK9 isoform 2 (UniProt P50750),0.043,-0.005,-0.174,0.024,-0.084,0.05,0.059,-0.076,-0.001,-0.059,-0.02,-0.017,0.233,-0.008,0,-0.113,0.044,0.157,-0.03,-0.144
CASP3 (UniProt P42574),-0.014,-0.021,0.238,0.006,-0.005,-0.001,0.086,0.015,-0.028,0.093,0.074,0.008,0,-0.022,0.043,0.048,0.067,-0.076,0.011,0.05
CRTC2 (UniProt Q53ET0),0.194,0.151,0.039,0.035,0.093,0.073,-0.129,-0.14,-0.233,0.08,-0.024,-0.048,-0.151,0,-0.053,-0.058,-0.032,0.01,0.113,0.101
CNOT4 isoform 6 (UniProt O95628),0.004,0.06,0.026,0.014,0.03,0.003,-0.007,-0.043,-0.011,0.044,0.044,0.016,-0.062,-0.048,0.002,0.038,-0.019,-0.025,0.018,0.051
CHCHD2 (UniProt Q9Y6H1),-0.083,0.107,0.092,0.049,0.028,0.032,-0.028,0.098,0.003,-0.001,0.009,0.067,0.022,-0.035,-0.017,0.095,-0.071,-0.068,0.144,-0.004
CAB39L (UniProt Q9H9S4),-0.026,-0.001,-0.088,0.065,0.042,0.015,0.007,-0.117,-0.068,-0.306,0.018,0.001,-0.126,0.057,-0.152,-0.024,0.032,0.102,–,-0.483
CAMKK2 (UniProt Q96RR4),-0.091,-0.047,-0.026,-0.232,-0.059,-0.081,-0.122,-0.037,-0.19,0.23,-0.05,-0.069,0.131,-0.117,0.002,0.069,-0.052,0.142,0.039,-0.025
CDK13 (UniProt Q14004),-0.064,0.039,-0.147,0.028,-0.126,-0.014,-0.012,-0.212,-0.006,-0.129,-0.05,0.024,-0.52 (active),0.199,0.031,-0.171,0.081,0.043,0.013,-0.017
CASP9 (UniProt P55211),–,0.059,-0.016,–,-0.049,–,-0.02,0.048,-0.054,-0.218,0.03,–,-0.096,0.008,-0.043,–,0.053,0.03,-0.071,-0.206
CASP7 isoform 3 (UniProt P55210),0.133,–,-0.105,0.217,–,0.118,–,–,–,–,–,-0.005,–,–,-0.003,0.035,–,–,0.064,–
CD68 (UniProt P34810),-0.13,–,–,0.022,–,0.094,–,–,–,–,–,0.057,–,–,–,-0.535 (active),–,–,–,–
CNN1 (UniProt P51911),–,0.062,0.055,–,0.063,–,–,0.041,-0.129,0.118,–,–,-0.086,–,-0.071,–,–,–,0.144,0.145
CHPT1 (UniProt Q8WUD6),–,0.181,0.24,–,0.078,–,0,-0.024,-0.004,0.01,–,–,0.023,-0.132,0.223,–,-0.002,–,0.26,0.044
CLCN5 isoform 2 (UniProt P51795),-0.009,–,–,0.064,–,–,0.125,–,-0.098,-0.011,-0.019,–,–,-0.154,–,-0.29,-0.004,0.061,0.021,0.009
CEP128 (UniProt Q6ZU80),–,-0.163,–,–,0.199,0.158,–,-0.037,0.141,-0.003,-0.149,-0.055,-0.022,–,–,–,–,0.012,–,0.1
CSNK1A1 isoform 3 (UniProt P48729),–,–,–,–,–,0.111,–,–,–,–,–,0.029,–,–,–,–,–,–,–,–
CRTC3 (UniProt Q6UUV7),–,–,0.04,–,–,0.094,-0.146,–,0.02,0.075,–,-0.035,–,0.048,-0.104,–,0.042,–,–,0
CCNL1 (UniProt Q9UK58),-0.001,–,–,0.094,–,–,–,–,–,–,–,–,–,–,–,-0.188,–,–,–,–
CFAP58 (UniProt Q5T655),–,–,–,–,–,–,0.047,–,–,–,–,–,–,-0.04,–,–,-0.035,–,–,–
CRMP1 isoform 2 (UniProt Q14194),-0.1,-0.273,–,0.009,0.101,-0.011,–,-0.037,0.088,-0.014,–,0.038,-0.224,–,–,0.124,–,–,0.196,0.181
CA1 (UniProt E5RIF9),–,–,0.096,–,–,0.135,–,–,0.014,-0.453,–,0.161,–,–,-0.052,–,–,–,–,-0.02
CKS2 (UniProt P33552),–,0.125,–,–,0.116,-0.001,–,-0.032,0.022,0.02,–,-0.087,-0.168,–,–,–,–,–,0.047,-0.058
CPNE5 (UniProt Q9HCH3),0.074,–,–,-0.175,–,–,–,–,0.087,-0.879 (active),–,–,–,–,–,-0.209,–,–,–,-0.225
"CCDC187, A0A1W2PQX5",–,-0.124,-0.079,–,0.169,–,-0.055,0.013,–,–,–,–,-0.14,-0.237,0.201,–,0.001,–,-0.11,–
CLPTM1L (UniProt G5E9Z2),–,0.109,0.492,–,-0.139,0.284,–,0.174,0.145,0.272,–,–,-0.03,–,-0.556,–,–,–,0.106,-0.201
